# Where “and” joins values, the source holds several entries; their conditions need not be identical. Equal entries are not always repeated. Results filed as inconclusive are left out. Where a call stands in place of a potency, no number is given. Calls of active or inactive are those of the source. Unless noted, calls come from the whole dose curve. Bridge positions count the residues as written; N and C are the ends. Square brackets hold non-standard residues; d marks the D form. Peptide text beside a SMILES is read from it. * marks the point of attachment. ξ: configuration not given here. Octanoyl(6-Me) = CCC(C)CCCCC(=O)*; ξThr(3R) = C[C@@H](O)C(N)C(=O)O; dDab = NCC[C@@H](N)C(=O)O; Dab = NCC[C@H](N)C(=O)O
# Assays:
# [1] = qHTS for Inhibitors of the Functional Ribonucleoprotein Complex (vRNP) of Lassa (LASV) Arenavirus: LASV Primary Screen - GLuc reporter signal (AID 1347082; calls by dose curve; tested in HEK293 reporter line; note: nearly all actives have a fitted effect of over 60% in size; note: potency is the fitted concentration of half-maximal effect)
# [2] = qHTS for Inhibitors of the Functional Ribonucleoprotein Complex (vRNP) of Lassa (LASV) Arenavirus: Viability assay - alamar blue signal for LASV Primary Screen (AID 1347083; calls by dose curve; tested in HEK293 reporter line; note: nearly all actives have a fitted effect of over 80% in size; note: potency is the fitted concentration of half-maximal effect)
# [3] = Cytotoxicity counterscreen for inhibitors of SARS-CoV-2 cell entry (AID 1645845); note: nearly all actives have a fitted effect of over 50% in size
# Procedure, shortened: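 ATP-content luminescence (ATPLite 1step, 15 min RT) read after 48 h compound exposure of Expi293F cells stably expressing human ACE2; normalized to cells-only wells and media-only wells.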
# [4] = Primary qHTS to identify inhibitors of SARS-CoV-2 cell entry (AID 1645846); conditions: activity change, negative = inhibition: at 57.1 µM (top of the series) unless noted; note: nearly all actives have a fitted effect of over 45% in size; note: potency is the fitted concentration of half-maximal effect
# Procedure, shortened: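 Inhibition of spike-mediated entry was scored in human ACE2-transfected Expi293F cells. Particles were MLV-pseudotyped with Wuhan-Hu-1 S carrying a 19-aa C-terminal deletion; signal was luciferase after two days, scaled between spike PP and fusion-protein-free PP.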
# [5] = biological target: Nuclear receptor subfamily 1 group I member 3 (Homo sapiens) (UniProt Q14994); assay: Primary qHTS for antagonist of constitutive androstane receptor (CAR) against the NCATS DSHEA and TCM libraries (AID 1794836; active = well fitted curve in the direction sought with a large enough effect; an effect the other way counts as inactive or inconclusive;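 note: HepG2 cells stably expressing hCAR with CYP2B6 luciferase reporter stimulated by CITCO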)
# Procedure, shortened: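 Antagonist mode: CAR reporter luminescence (ONE-Glo) in HepG2-CYP2B6-hCAR cells stimulated with 48 uM CITCO (final) over 24 h at 37 C, compounds titrated; viability read first by CellTiter-Fluor fluorescence.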
# CRL-7250 = normal cell line; assay: qHTS assay to identify novel small-molecules to repurpose for Merkel cell carcinoma treatment (AID 1296009; active = well fitted curve in the direction sought with a large enough effect; an effect the other way counts as inactive or inconclusive; note: nearly all actives have a fitted effect of over 60% in size); conditions: MCC and control cell lines, CellTiter-Glo viability, 72 h; series mostly up to 92 µM
# Procedure, shortened: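 Cell viability measured by CellTiter-Glo following 72 hr compound treatment at 37 degree celsius, with NPC and MIPE libraries tested in 8- and 11-point concentration series.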
# [6] = biological target: Nucleoprotein (Lymphocytic choriomeningitis virus (strain Armstrong)) (UniProt P09992); assay: qHTS for Inhibitors of the Functional Ribonucleoprotein Complex (vRNP) of Lymphocytic Choriomeningitis Arenaviruses (LCMV): LCMV Primary Screen - GLuc reporter signal (AID 1347086); note: nearly all actives have a fitted effect of over 70% in size; note: potency is the fitted concentration of half-maximal effect
# [7] = qHTS for Inhibitors of the Functional Ribonucleoprotein Complex (vRNP) of Lymphocytic Choriomeningitis Arenaviruses (LCMV): Viability assay - alamar blue signal for LCMV Primary Screen (AID 1347085; calls by dose curve; tested in HEK293 reporter line; note: nearly all actives have a fitted effect of over 80% in size; note: potency is the fitted concentration of half-maximal effect)
# [8] = Primary qHTS for Huh7 cytotoxicity: counterscreen for inhibitors of MERS-S pseudotyped particle cell entry (AID 1479147); conditions: outcome: dose series up to 57.1 µM unless noted
# [9] = Primary qHTS for inhibitors of MERS-S pseudo-typed particle cell entry (AID 1479149); note: nearly all actives have a fitted effect of over 60% in size
# [10] = Primary qHTS for Vero E6 cytotoxicity: counterscreen for inhibitors of SARS-S pseudo-typed particle cell entry (AID 1479150); conditions: outcome: dose series up to 57.1 µM unless noted
# [11] = qHTS profiling of the MIPE4 collection as inhibitors of Plasmodium falciparum (3D7) proliferation (AID 743344; call rule not given here); conditions: P. falciparum 3D7 in erythrocytes, SYBR Green DNA fluorescence, 72 h; at 28.5 µM (top of the series) unless noted
# Procedure, shortened: (§1)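 Parasite DNA was quantified by SYBR Green I fluorescence (ex 485, em 535 nm) after overnight lysis in saponin/Triton buffer at room temperature. Cultures at 0.3% parasitemia and 2.5% hematocrit were first exposed to compound for 72 h at 37 C; signals were normalised to artemisinin (0.29 uM) and vehicle wells.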
# [12] = qHTS profiling of the MIPE4 collection as inhibitors of Plasmodium falciparum (DD2) proliferation (AID 743345; call rule not given here); conditions: P. falciparum Dd2 in erythrocytes, SYBR Green DNA, 72 h; at 28.5 µM (top of the series) unless noted
# Procedure, shortened: as §1
# [13] = qHTS profiling of the MIPE4 collection as inhibitors of Plasmodium falciparum (DD2) proliferation (Rep 2) (AID 743346; call rule not given here); conditions: P. falciparum Dd2 in erythrocytes, SYBR Green DNA, 72 h; at 28.5 µM (top of the series) unless noted
# Procedure, shortened: as §1
# [14] = qHTS profiling of the MIPE4 collection as inhibitors of Plasmodium falciparum (HB3) proliferation (AID 743347; call rule not given here); conditions: P. falciparum HB3 in erythrocytes, SYBR Green DNA, 72 h; at 28.5 µM (top of the series) unless noted
# Procedure, shortened: as §1
# [15] = Primary qHTS for inhibitors of SARS-S pseudo-typed particle cell entry (AID 1479145); note: nearly all actives have a fitted effect of over 45% in size
# [16] = VSVG counterscreen qHTS to identify inhibitors of SARS-CoV-2 cell entry (AID 1645847); note: potency is the fitted concentration of half-maximal effect; nearly all actives have a fitted effect of over 65% in size
# Procedure, shortened: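 Luminescence from a luciferase reporter, normalised to bald particle and VSV-G pseudotyped particle wells, is the read-out. Cells are HEK293 expressing human ACE2, exposed to compound 1 h before a 48 h particle infection at 37 °C.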
# [17] = biological target: Alpha-galactosidase (Coffea arabica) (UniProt Q42656); assay: Counterscreen for Glucocerebrosidase Inhibitors: qHTS Assay for Coffee Bean alpha-Galactosidase at pH 4.5 (AID 957; active = well fitted curve in the direction sought with a large enough effect; an effect the other way counts as inactive or inconclusive)
# Procedure, shortened: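 Quantitative HTS of compounds (0.7 nM to 77 uM) against coffee bean alpha-galactosidase at pH 4.5, measuring 4-methylumbelliferone fluorescence released from 80 uM substrate.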
# [18] = biological target: Alpha-galactosidase (Coffea arabica) (UniProt Q42656); assay: Counterscreen for Glucocerebrosidase Inhibitors: qHTS Assay for Coffee Bean alpha-Galactosidase at pH 5.9 (AID 998; active = well fitted curve in the direction sought with a large enough effect; an effect the other way counts as inactive or inconclusive)
# Procedure, shortened: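 Fluorogenic 4-MU substrate hydrolysis, 80 uM substrate and 2 nM coffee bean alpha-galactosidase, pH 5.9 citrate buffer, 20 min at room temperature, then NaOH/glycine stop. Titration 0.7 nM–77 uM, normalized to no-enzyme and enzyme controls, AC50 via Hill equation.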
# Chain of Nucleoprotein (Lymphocytic choriomeningitis virus (strain Armstrong)) (P09992 whole entry, looked up): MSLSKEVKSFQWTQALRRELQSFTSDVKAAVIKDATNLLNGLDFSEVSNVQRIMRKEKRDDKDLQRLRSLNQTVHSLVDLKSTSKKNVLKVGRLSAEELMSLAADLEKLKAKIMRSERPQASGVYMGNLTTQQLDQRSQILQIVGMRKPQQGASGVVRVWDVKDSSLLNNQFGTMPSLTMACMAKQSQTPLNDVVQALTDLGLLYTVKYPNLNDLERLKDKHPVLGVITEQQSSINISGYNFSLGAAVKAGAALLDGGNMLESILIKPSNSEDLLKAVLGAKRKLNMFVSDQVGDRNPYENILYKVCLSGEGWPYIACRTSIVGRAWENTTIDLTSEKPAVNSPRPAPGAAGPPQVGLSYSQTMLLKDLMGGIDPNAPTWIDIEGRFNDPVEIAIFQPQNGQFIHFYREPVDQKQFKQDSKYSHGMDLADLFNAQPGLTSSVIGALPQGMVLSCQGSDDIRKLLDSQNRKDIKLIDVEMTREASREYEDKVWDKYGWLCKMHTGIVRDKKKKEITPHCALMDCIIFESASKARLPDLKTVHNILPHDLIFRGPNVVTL
# Chain of Alpha-galactosidase (Coffea arabica) (Q42656 whole entry, looked up): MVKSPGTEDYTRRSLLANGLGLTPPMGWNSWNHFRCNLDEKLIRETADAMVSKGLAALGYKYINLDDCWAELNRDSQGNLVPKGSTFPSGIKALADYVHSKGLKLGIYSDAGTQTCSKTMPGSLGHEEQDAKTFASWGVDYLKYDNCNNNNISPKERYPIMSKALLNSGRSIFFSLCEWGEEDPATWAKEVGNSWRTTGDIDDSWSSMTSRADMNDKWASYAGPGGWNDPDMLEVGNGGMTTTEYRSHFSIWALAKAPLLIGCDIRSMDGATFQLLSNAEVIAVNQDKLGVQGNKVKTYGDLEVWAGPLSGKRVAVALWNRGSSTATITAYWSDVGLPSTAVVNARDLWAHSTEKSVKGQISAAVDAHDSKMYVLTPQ
# Chain of Nuclear receptor subfamily 1 group I member 3 (Homo sapiens) (Q14994 whole entry, looked up): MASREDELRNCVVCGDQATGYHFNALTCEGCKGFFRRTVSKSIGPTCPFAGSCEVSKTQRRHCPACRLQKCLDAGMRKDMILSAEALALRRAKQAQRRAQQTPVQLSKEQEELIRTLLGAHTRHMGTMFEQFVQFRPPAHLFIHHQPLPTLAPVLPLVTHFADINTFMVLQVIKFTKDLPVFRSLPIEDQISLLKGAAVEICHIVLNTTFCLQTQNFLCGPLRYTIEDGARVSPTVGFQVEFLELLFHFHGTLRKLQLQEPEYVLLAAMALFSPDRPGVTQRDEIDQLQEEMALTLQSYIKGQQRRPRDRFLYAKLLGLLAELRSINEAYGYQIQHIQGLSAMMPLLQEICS
structure (smiles),measurement,setting,value
Cc1cc2nc3c(=O)[nH]c(=O)nc-3n(CC(O)C(O)C(O)CO)c2cc1C (stereo unspecified),Potency,[1],inactive
same,Potency,[2],inactive
same,Potency,[3],inactive
same,Potency,[4],inactive
same,Potency,[5],inactive
same,Potency,CRL-7250,inactive
C[C@](Cc1c[nH]c2ccccc12)(NC(=O)OC1C2CC3CC(C2)CC1C3)C(=O)NC[C@H](NC(=O)CCC(=O)O)c1ccccc1 (stereo partly specified),Potency,[1],inactive
same,Potency,[6],inactive
same,Potency,[3],inactive
same,Potency,[4],inactive
same,Potency,CRL-7250,inactive
CCCc1nc(C(C)(C)O)c(C(=O)O)n1Cc1ccc(-c2ccccc2-c2nn[nH]n2)cc1,Potency,[1],inactive
same,Potency,[7],inactive
same,Potency,[6],inactive
same,outcome,[8],inactive
same,Potency,[9],inactive
same,outcome,[10],inactive
same,Potency,[3],inactive
same,"activity change, negative = inhibition",[4],-8.69% and -17.9%
same,Potency,CRL-7250,inactive
CCC(C)CCCCC(=O)N[C@@H](CCN)C(=O)NC(C(=O)N[C@H](CCN)C(=O)N[C@@H]1CCNC(=O)C([C@@H](C)O)NC(=O)[C@@H](CCN)NC(=O)[C@@H](CCN)NC(=O)[C@@H](CC(C)C)NC(=O)[C@H](Cc2ccccc2)NC(=O)[C@H](CCN)NC1=O)[C@@H](C)O (stereo partly drawn) ({Octanoyl(6-Me)}-[Dab][ξThr(3R)][dDab][dDab][Dab]F[dL][dDab][dDab][ξThr(3R)]; lactam 4-C),Potency,[1],inactive
same,Potency,[3],inactive
same,Potency,[4],inactive
same,Potency,CRL-7250,inactive
Cc1c(NC(=O)c2ccc(C(C)(C)C)cc2)cccc1-c1cn(C)c(=O)c(Nc2ccc(C(=O)N3CCOCC3)cc2)n1,Potency,[1],inactive
same,Potency,[2],inactive
same,Potency,[6],inactive
same,Potency,[3],inactive
same,Potency,[4],inactive
same,Potency,CRL-7250,inactive
CCCCOc1ccc(C(=O)Nc2ccc(F)cc2F)cc1,Potency,[1],inactive
same,Potency,[6],inactive
same,Potency,[4],inactive
same,Potency,CRL-7250,inactive
COc1ccc(-c2cc(=O)c3c(O)cc(O)cc3o2)cc1O,Potency,[1],24.3 µM (active)
same,Potency,[6],24.3 µM (active)
same,Potency,[3],inactive
same,Potency,[4],inactive
same,Potency,CRL-7250,inactive
CCOC1OC(=O)C[C@H]1NC(=O)[C@@H]1CCCN1C(=O)[C@@H](NC(=O)c1ccc(N)c(Cl)c1)C(C)(C)C (stereo partly specified),"parasite growth, % of DMSO control",[11],265%
same,"parasite growth remaining, % of DMSO control (lower = more inhibition)",[12],97.4%
same,"parasite growth, % of control (lower = inhibition)",[13],67.6%
same,"growth, % of control",[14],216%
same,Potency,[1],inactive
same,Potency,[2],inactive
same,Potency,[7],inactive
same,Potency,CRL-7250,inactive
Nc1ncnc2c1ncn2[C@@H]1O[C@H](CO)[C@@H](O)[C@@H]1O,Potency,[1],inactive
same,Potency,[2],inactive
same,Potency,[6],inactive
same,Potency,[3],inactive
same,Potency,[4],28.2 µM (active)
same,Potency,CRL-7250,inactive
COc1ccc([C@@H]2CC(=O)c3c(O)cc(O[C@@H]4O[C@H](CO[C@@H]5O[C@@H](C)[C@H](O)[C@@H](O)[C@@H]5O)[C@@H](O)[C@H](O)[C@@H]4O)cc3O2)cc1O,Potency,[1],inactive
same,Potency,[2],inactive
same,Potency,[6],inactive
same,Potency,[15],inactive
same,outcome,[8],inactive
same,Potency,[9],inactive
same,outcome,[10],inactive
same,Potency,[3],inactive
same,"activity change, negative = inhibition",[4],-5.46%
same,Potency,CRL-7250,inactive
O=C(O)c1ccc(Nc2ncc3c(n2)-c2ccc(Cl)cc2C(c2c(F)cccc2F)=NC3)cc1,Potency,[1],inactive
same,Potency,[2],10.9 µM (active)
same,Potency,[6],inactive
same,Potency,[3],inactive
same,Potency,[16],1.08 µM (active)
same,Potency,CRL-7250,inactive
Nc1ncnc2c1c(-c1cccc(OCc3ccccc3)c1)cn2C1CC(CN2CCC2)C1 (stereo unspecified),Potency,[1],inactive
same,Potency,[2],inactive
same,Potency,[6],inactive
same,Potency,[3],inactive
same,Potency,CRL-7250,inactive
CN(C)CC[C@H](c1ccc(Cl)cc1)c1ccccn1,outcome,[17],inactive
same,outcome,[18],inactive
same,Potency,[1],inactive
same,Potency,[7],inactive
same,Potency,[6],inactive
same,Potency,CRL-7250,inactive
CC=CCC=CCCC(=O)[C@H]1O[C@@H]1C(N)=O,"parasite growth, % of DMSO control",[11],65.1%
same,"parasite growth remaining, % of DMSO control (lower = more inhibition)",[12],87.5%
same,"parasite growth, % of control (lower = inhibition)",[13],60%
same,"growth, % of control",[14],71.3%
same,Potency,[1],inactive
same,Potency,[2],inactive
same,Potency,[7],inactive
same,Potency,[6],inactive
same,Potency,CRL-7250,inactive
O=C(O)C(=O)Nc1cccc(C2=NN=N[N]2)c1,"parasite growth, % of DMSO control",[11],82.2%
same,"parasite growth remaining, % of DMSO control (lower = more inhibition)",[12],99.9%
same,"parasite growth, % of control (lower = inhibition)",[13],136%
same,"growth, % of control",[14],97.2%
same,Potency,[1],inactive
same,Potency,[2],inactive
same,Potency,[7],inactive
same,Potency,[6],inactive
same,Potency,CRL-7250,inactive
CCC[C@@H](NC(=O)[C@@H]1[C@H]2CCC[C@@H]2CN1C(=O)[C@@H](NC(=O)[C@@H](NC(=O)c1cnccn1)C1CCCCC1)C(C)(C)C)C(=O)C(=O)NC1CC1,Potency,[1],inactive
same,Potency,[2],inactive
same,Potency,[6],inactive
same,Potency,CRL-7250,inactive
C[C@@H]1CN(Cc2ccc(F)cc2)[C@@H](C)CN1C(=O)c1cc2c(C(=O)C(=O)N(C)C)cn(C)c2cc1Cl,Potency,[1],inactive
same,Potency,[6],30.6 µM (active)
same,Potency,[3],inactive
same,"activity change, negative = inhibition",[4],-24.1%
same,Potency,CRL-7250,inactive
CCOc1ccccc1OCCNC(C)Cc1ccc(OC)c(S(N)(=O)=O)c1 (stereo unspecified),Potency,[1],inactive
same,Potency,[2],inactive
same,Potency,[6],inactive
same,Potency,CRL-7250,inactive
COc1cc(F)c(C(C)C)cc1-c1ccc(C(F)(F)F)cc1CN1C(=O)O[C@H](c2cc(C(F)(F)F)cc(C(F)(F)F)c2)[C@@H]1C,Potency,[1],inactive
same,Potency,[2],0.0273 µM (active)
same,Potency,[7],0.0193 µM (active)
same,"activity change, negative = inhibition",[4],-5.3%
same,Potency,CRL-7250,inactive

# From PubChem BioAssay (NCATS)
